{"source": "the supplement of paper PMC4466140", "experiment_in_all_cases": "SPOT peptide array binding signal intensity (averaged, normalized) (arbitrary units (background-subtracted, floor 0; scale differs between SH3 domains)); higher = stronger binding of the SH3 domain to the peptide", "key": {"CaNbp2": {"biological_target": "CaNbp2", "in_short": "(§1)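 GST-fused SH3 domains from four yeast species were expressed in E. coli BL21(DE3), purified on glutathione Sepharose and incubated at 10 μg/ml overnight at 4°C in TBS-based blocking buffer on cellulose membranes carrying synthetic 15-mer peptides, with cysteines replaced by serines. Bound protein was detected with anti-GST antibody, an HRP anti-mouse secondary and luminol, then imaged and quantified with Genespotter. Binding signal is the normalized, background-subtracted spot intensity averaged over replicates, in arbitrary units that differ between domains.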"}, "CaRvs167": {"biological_target": "CaRvs167", "in_short": "as §1"}, "CaRvs167-3": {"biological_target": "CaRvs167-3", "in_short": "as §1"}, "CaSho1": {"biological_target": "CaSho1", "in_short": "as §1"}, "CaSla1-D1-D2": {"biological_target": "CaSla1-D1-D2", "in_short": "as §1"}, "CaSla1-D3": {"biological_target": "CaSla1-D3", "in_short": "as §1"}, "ScAbp1": {"biological_target": "ScAbp1", "in_short": "as §1"}, "ScBbc1": {"biological_target": "ScBbc1", "in_short": "as §1"}, "ScBem1-D1": {"biological_target": "ScBem1-D1", "in_short": "as §1"}, "ScBzz1-D1": {"biological_target": "ScBzz1-D1", "in_short": "as §1"}, "ScBzz1-D2": {"biological_target": "ScBzz1-D2", "in_short": "as §1"}, "ScCyk3": {"biological_target": "ScCyk3", "in_short": "as §1"}, "ScFus1": {"biological_target": "ScFus1", "in_short": "as §1"}, "ScHof1": {"biological_target": "ScHof1", "in_short": "as §1"}, "ScHse1": {"biological_target": "ScHse1", "in_short": "as §1"}, "ScLsb1": {"biological_target": "ScLsb1", "in_short": "as §1"}, "ScLsb2": {"biological_target": "ScLsb2", "in_short": "as §1"}, "ScLsb3": {"biological_target": "ScLsb3", "in_short": "as §1"}, "ScLsb4": {"biological_target": "ScLsb4", "in_short": "as §1"}, "ScMyo3": {"biological_target": "ScMyo3", "in_short": "as §1"}, "ScMyo5": {"biological_target": "ScMyo5", "in_short": "as §1"}, "ScNbp2": {"biological_target": "ScNbp2", "in_short": "as §1"}, "ScPex13": {"biological_target": "ScPex13", "in_short": "as §1"}, "ScRvs167": {"biological_target": "ScRvs167", "in_short": "as §1"}, "ScSho1": {"biological_target": "ScSho1", "in_short": "as §1"}, "ScSla1-D1-D2": {"biological_target": "ScSla1-D1-D2", "in_short": "as §1"}, "ScSla1-D3": {"biological_target": "ScSla1-D3", "in_short": "as §1"}, "SpAbp1-D1": {"biological_target": "SpAbp1-D1", "in_short": "as §1"}, "SpBbc1": {"biological_target": "SpBbc1", "in_short": "as §1"}, "SpBzz1-D1": {"biological_target": "SpBzz1-D1", "in_short": "as §1"}, "SpBzz1-D2": {"biological_target": "SpBzz1-D2", "in_short": "as §1"}, "SpCyk3": {"biological_target": "SpCyk3", "in_short": "as §1"}, "SpHof1": {"biological_target": "SpHof1", "in_short": "as §1"}, "SpHof1-2": {"biological_target": "SpHof1-2", "in_short": "as §1"}, "SpHof1-3": {"biological_target": "SpHof1-3", "in_short": "as §1"}, "SpHse1": {"biological_target": "SpHse1", "in_short": "as §1"}, "SpLsb1": {"biological_target": "SpLsb1", "in_short": "as §1"}, "SpLsb4": {"biological_target": "SpLsb4", "in_short": "as §1"}, "SpMyo1": {"biological_target": "SpMyo1", "in_short": "as §1"}, "SpNbp2": {"biological_target": "SpNbp2", "in_short": "as §1"}, "SpPex13": {"biological_target": "SpPex13", "in_short": "as §1"}, "SpRvs167": {"biological_target": "SpRvs167", "in_short": "as §1"}, "SpSla1-D1-D2": {"biological_target": "SpSla1-D1-D2", "in_short": "as §1"}, "SpSla1-D3": {"biological_target": "SpSla1-D3", "in_short": "as §1"}}, "data": [{"binder": "NPTKSPPPPPSPSTM", "values": [{"measurement": "SPOT peptide array binding signal intensity", "setting": "CaNbp2", "result": 45}, {"measurement": "SPOT peptide array binding signal intensity", "setting": "CaRvs167", "result": 0.667}, {"measurement": "SPOT peptide array binding signal intensity", "setting": "CaRvs167-3", "result": 1}, {"measurement": "SPOT peptide array binding signal intensity", "setting": "CaSho1", "result": 10.5}, {"measurement": "SPOT peptide array binding signal intensity", "setting": "CaSla1-D1-D2", "result": 49}, {"measurement": "SPOT peptide array binding signal intensity", "setting": "CaSla1-D3", "result": 30}, {"measurement": "SPOT peptide array binding signal intensity", "setting": "ScAbp1", "result": "≤ 0"}, {"measurement": "SPOT peptide array binding signal intensity", "setting": "ScBbc1", "result": "≤ 0"}, {"measurement": "SPOT peptide array binding signal intensity", "setting": "ScBem1-D1", "result": "≤ 0"}, {"measurement": "SPOT peptide array binding signal intensity", "setting": "ScBzz1-D1", "result": 274}, {"measurement": "SPOT peptide array binding signal intensity", "setting": "ScBzz1-D2", "result": 22}, {"measurement": "SPOT peptide array binding signal intensity", "setting": "ScCyk3", "result": "≤ 0"}, {"measurement": "SPOT peptide array binding signal intensity", "setting": "ScFus1", "result": "≤ 0"}, {"measurement": "SPOT peptide array binding signal intensity", "setting": "ScHof1", "result": 1}, {"measurement": "SPOT peptide array binding signal intensity", "setting": "ScHse1", "result": 21.5}, {"measurement": "SPOT peptide array binding signal intensity", "setting": "ScLsb1", "result": "≤ 0"}, {"measurement": "SPOT peptide array binding signal intensity", "setting": "ScLsb2", "result": "≤ 0"}, {"measurement": "SPOT peptide array binding signal intensity", "setting": "ScLsb3", "result": "≤ 0"}, {"measurement": "SPOT peptide array binding signal intensity", "setting": "ScLsb4", "result": "≤ 0"}, {"measurement": "SPOT peptide array binding signal intensity", "setting": "ScMyo3", "result": 771}, {"measurement": "SPOT peptide array binding signal intensity", "setting": "ScMyo5", "result": 343}, {"measurement": "SPOT peptide array binding signal intensity", "setting": "ScNbp2", "result": 47.5}, {"measurement": "SPOT peptide array binding signal intensity", "setting": "ScPex13", "result": 80}, {"measurement": "SPOT peptide array binding signal intensity", "setting": "ScRvs167", "result": "≤ 0"}, {"measurement": "SPOT peptide array binding signal intensity", "setting": "ScSho1", "result": 18}, {"measurement": "SPOT peptide array binding signal intensity", "setting": "ScSla1-D1-D2", "result": "≤ 0"}, {"measurement": "SPOT peptide array binding signal intensity", "setting": "ScSla1-D3", "result": 11.5}, {"measurement": "SPOT peptide array binding signal intensity", "setting": "SpAbp1-D1", "result": "≤ 0"}, {"measurement": "SPOT peptide array binding signal intensity", "setting": "SpBbc1", "result": "≤ 0"}, {"measurement": "SPOT peptide array binding signal intensity", "setting": "SpBzz1-D1", "result": 548}, {"measurement": "SPOT peptide array binding signal intensity", "setting": "SpBzz1-D2", "result": 7.25}, {"measurement": "SPOT peptide array binding signal intensity", "setting": "SpCyk3", "result": 4}, {"measurement": "SPOT peptide array binding signal intensity", "setting": "SpHof1", "result": 1.25}, {"measurement": "SPOT peptide array binding signal intensity", "setting": "SpHof1-2", "result": 4}, {"measurement": "SPOT peptide array binding signal intensity", "setting": "SpHof1-3", "result": 0.5}, {"measurement": "SPOT peptide array binding signal intensity", "setting": "SpHse1", "result": 94}, {"measurement": "SPOT peptide array binding signal intensity", "setting": "SpLsb1", "result": 1}, {"measurement": "SPOT peptide array binding signal intensity", "setting": "SpLsb4", "result": "≤ 0"}, {"measurement": "SPOT peptide array binding signal intensity", "setting": "SpMyo1", "result": 468}, {"measurement": "SPOT peptide array binding signal intensity", "setting": "SpNbp2", "result": "≤ 0"}, {"measurement": "SPOT peptide array binding signal intensity", "setting": "SpPex13", "result": "≤ 0"}, {"measurement": "SPOT peptide array binding signal intensity", "setting": "SpRvs167", "result": 2}, {"measurement": "SPOT peptide array binding signal intensity", "setting": "SpSla1-D1-D2", "result": "≤ 0"}, {"measurement": "SPOT peptide array binding signal intensity", "setting": "SpSla1-D3", "result": "≤ 0"}]}]}
